The target in experiment [1] is human Constitutive Androstane Receptor (CAR), NR1I3 (gene 9970) (UniProt Q14994). Kind of experiment: NVS_NR_hCAR_Antagonist: NovaScreen (NVS) Nuclear Receptor Binding Assay for human Constitutive Androstane Receptor Antagonism (CAR) (AID 2283344). Summed up: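 Single 25 uM duplicate primary screen, with concentration-series follow-up on actives. Cell-free binding format run in antagonist mode, TR-FRET signal taken 1 h post-dose; activity is signal loss relative to DMSO.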
Sequence of human Constitutive Androstane Receptor (CAR), NR1I3 (gene 9970) (Q14994 whole entry, looked up): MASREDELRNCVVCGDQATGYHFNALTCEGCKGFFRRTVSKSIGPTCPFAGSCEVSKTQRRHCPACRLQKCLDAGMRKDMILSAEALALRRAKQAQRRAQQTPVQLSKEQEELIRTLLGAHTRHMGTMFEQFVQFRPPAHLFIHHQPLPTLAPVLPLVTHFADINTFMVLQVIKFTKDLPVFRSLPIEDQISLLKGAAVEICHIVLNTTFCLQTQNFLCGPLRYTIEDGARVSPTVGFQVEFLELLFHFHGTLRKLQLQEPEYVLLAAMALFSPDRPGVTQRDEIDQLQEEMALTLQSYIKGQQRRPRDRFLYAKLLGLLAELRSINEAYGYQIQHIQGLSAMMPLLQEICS

Experiment [2] has as its target chimpanzee Androgen Receptor (AR), AR (gene 747460) (UniProt O97775). Kind of experiment: NVS_NR_cAR: NovaScreen (NVS) Nuclear Receptor Binding Assay for chimpanzee Androgen Receptor (AR) (AID 2283346).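 Note: radioligand displacement from AR measured by scintillation counting in a cell-free assay.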 Summed up:
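Cell-free radioligand displacement using receptor protein extracted from Sf9/Sf21 cells; bound radioligand measured by scintillation counting 72 hours after chemical dosing. Loss of signal versus DMSO baseline indicates binding; primary screen single-concentration in duplicate at 25 uM, actives followed in concentration series.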

Experiment [3] addresses Bile acid receptor (Homo sapiens) (UniProt Q96RI1). Kind of experiment: NVS_NR_hFXR_Antagonist: NovaScreen (NVS) Nuclear Receptor Binding Assay for human Farnesoid X Receptor Antagonism (FXR) (AID 2283350). Summed up:
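Antagonist-format time-resolved FRET binding assay with extracted human receptor protein, read 1 hour after compound addition. Compounds first screened at 25 uM in duplicate, then actives tested in concentration series, with loss of signal relative to DMSO.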

In experiment [4] the target is rat Glutamate, MK-801 Agonist Site (GluNMDA_MK801), Grin1 (gene 24408) (UniProt P35439). Kind of experiment: NVS_LGIC_rGluNMDA_MK801_Agonist: NovaScreen (NVS) Ligand-Gated Ion Channel Assay for rat Glutamate, MK-801 Agonist Site (GluNMDA_MK801) (AID 2283340). The gist of the method:
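Rat forebrain membrane preparation; MK-801-site radioligand binding read by filtration and scintillation after 1.5 h. Single-point 25 uM duplicate screen, followed by singleton concentration series to 50 uM max; DMSO baseline.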

Experiment [5] concerns guinea pig Histamine Receptor (H2), gene 100729734. Kind of experiment: NVS_GPCR_gH2: NovaScreen (NVS) G Protein-Coupled Receptor Assay for guinea pig Histamine Receptor (H2) (AID 2283342). The gist of the method: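 Guinea pig striatal membrane preparation with specific radioligand; bound counts measured by filtration and scintillation 1 h post-dosing, DMSO as baseline. Chemicals passing a 25 uM duplicate screen were titrated to a 50 uM maximum.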

The target in experiment [6] is Androgen Receptor/SRC-1 Co-activator, AR (gene 367) (UniProt P10275). Kind of experiment: OT_AR_ARSRC1_0960: Odyssey Thera (OT) 16-hour HEK293T Protein-Complementation Assay for Androgen Receptor/SRC-1 Co-activator (AID 2283353).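 Note: actives raise the signal above DMSO so potency reflects increased AR and SRC-1 complex.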 Summed up: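 Readout: 488 nm nuclear-to-cytoplasmic fluorescence ratio from imaging of at least 400 cells per image, 16 h post-dose. Reporter is Venus YFP complementation between AR and SRC-1 fusions, stably expressed in HEK293T; activity scored upward relative to DMSO.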
Sequence of Androgen Receptor/SRC-1 Co-activator, AR (gene 367) (P10275 whole entry, looked up, the tested form may be a part): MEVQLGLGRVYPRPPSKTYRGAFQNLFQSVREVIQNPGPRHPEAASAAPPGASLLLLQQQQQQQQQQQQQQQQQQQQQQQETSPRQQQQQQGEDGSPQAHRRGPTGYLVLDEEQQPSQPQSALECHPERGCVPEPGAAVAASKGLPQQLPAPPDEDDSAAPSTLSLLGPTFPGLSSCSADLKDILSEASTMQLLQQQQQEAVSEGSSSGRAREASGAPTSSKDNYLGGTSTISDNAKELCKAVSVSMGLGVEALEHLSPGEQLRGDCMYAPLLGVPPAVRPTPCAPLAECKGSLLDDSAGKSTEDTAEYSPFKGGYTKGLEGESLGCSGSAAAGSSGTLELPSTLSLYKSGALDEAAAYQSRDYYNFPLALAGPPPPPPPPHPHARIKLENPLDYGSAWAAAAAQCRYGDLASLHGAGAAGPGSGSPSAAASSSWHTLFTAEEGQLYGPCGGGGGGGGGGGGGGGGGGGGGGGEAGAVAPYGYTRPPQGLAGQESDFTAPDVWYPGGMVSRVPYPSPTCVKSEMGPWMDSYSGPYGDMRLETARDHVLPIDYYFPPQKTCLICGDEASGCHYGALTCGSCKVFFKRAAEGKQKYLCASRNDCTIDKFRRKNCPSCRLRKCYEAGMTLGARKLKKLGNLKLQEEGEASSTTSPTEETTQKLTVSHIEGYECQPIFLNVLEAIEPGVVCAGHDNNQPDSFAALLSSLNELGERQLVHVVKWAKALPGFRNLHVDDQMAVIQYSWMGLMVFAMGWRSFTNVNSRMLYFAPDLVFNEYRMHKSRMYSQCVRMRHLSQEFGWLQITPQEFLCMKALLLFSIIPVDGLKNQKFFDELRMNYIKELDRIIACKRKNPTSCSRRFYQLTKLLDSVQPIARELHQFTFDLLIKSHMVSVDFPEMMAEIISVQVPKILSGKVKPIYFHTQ

Experiment [7] shares this target. Kind of experiment: OT_AR_ARSRC1_0480: Odyssey Thera (OT) 8-hour HEK293T Protein-Complementation Assay for Androgen Receptor/SRC-1 Co-activator (AID 2283354).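 Note: hits raise the complementation signal above DMSO so AC50 marks enhancers.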 Summed up: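 After 8 h dosing, stably expressing HEK293T cells with split-Venus AR/SRC-1 fusions were imaged (488, 635nm). The 488nm N/C ratio per image gave the endpoint, analysed in the positive direction against DMSO.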

In experiment [8] the target is Estrogen receptor beta (Homo sapiens) (UniProt Q92731). Kind of experiment: OT_ER_ERbERb_0480: Odyssey Thera (OT) 8-hour HEK293T Protein-Complementation Assay for Estrogen Receptor-beta/-beta Homodimer (AID 2283357).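 Note: active means signal gain over DMSO baseline.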 Summed up:
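Fluorescence gain from complemented reporter fragments on ER-beta LBD homodimer in HEK293T was quantified against DMSO controls after 8 h treatment, fixation in 4% formaldehyde and Draq5 staining.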

Experiment [9] concerns NCBI gene 100848466. Kind of experiment: NVS_NR_bPR: NovaScreen (NVS) Nuclear Receptor Binding Assay for bovine Progextron Receptor (PR) (AID 2283343).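 Note: actives lower bound radioligand signal below DMSO meaning displacement of the label.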 The gist of the method: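 Steps: bovine uterine membranes were dosed with chemical alongside radioligand, incubated 18 hours, then radiodetected by scintillation counting. Initial testing used 25 uM in duplicate; confirmed actives were rerun as concentration series.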

In experiment [10] the target is rat Mineralocorticoid Receptor (MR), Nr3c2 (gene 25672) (UniProt P22199). Kind of experiment: NVS_NR_rMR: NovaScreen (NVS) Nuclear Receptor Binding Assay for rat Mineralocorticoid Receptor (MR) (AID 2283355). The gist of the method: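 Single-concentration duplicate screen (25 uM) of radioligand binding in adrenalectomized rat brain supernatant; scintillation detection 24 h after dosing. Positive and negative controls ran on each plate, and confirmed actives went to concentration-response.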

In experiment [11] the target is bovine Estrogen Receptor (ER), ESR1 (gene 407238) (UniProt P49884). Kind of experiment: NVS_NR_bER: NovaScreen (NVS) Nuclear Receptor Binding Assay for bovine Estrogen Receptor (ER) (AID 2283345).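 Note: actives lower the bound radioligand count which means they displace the ER ligand.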 The gist of the method:
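Cell-free radioligand binding with receptor from bovine uterine membranes, read by scintillation counting 18 h after dosing. Loss of specific binding was scored against DMSO; primary screen at 25 uM in duplicate, actives then run as concentration series.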

The target in experiment [12] is Estrogen receptor (Homo sapiens) (UniProt P03372). Kind of experiment: NVS_NR_hER: NovaScreen (NVS) Nuclear Receptor Binding Assay for human Estrogen Receptor (ER) (AID 2283348). The gist of the method:
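Radiodetection of ligand displacement in a lysate-based, cell-free format using MCF7 extracts, read at 18 hours. Duplicate 25 uM primary testing, then concentration series for actives.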

Experiment [13] shares this target. Kind of experiment: OT_ER_ERaERa_0480: Odyssey Thera (OT) 8-hour HEK293T Protein-Complementation Assay for Estrogen Receptor-alpha/-alpha Homodimer (AID 2283351).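 Note: rise in fluorescence from reassembled reporter fragments on ERα LBD homodimer in nucleus or whole cell.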 The gist of the method: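 Read-out: fluorescence intensity rise relative to DMSO, nuclear for agonists, nuclear plus cytoplasmic for antagonists. Construct is the ERα LBD (aa 310-547) homodimer fragment-complementation pair, stably expressed in HEK293T; exposure 8 h.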

For experiment [14], the target named is Estrogen receptor (Homo sapiens) + Estrogen receptor beta (Homo sapiens) (UniProt P03372+Q92731). Kind of experiment: OT_ER_ERaERb_1440: Odyssey Thera (OT) 24-hour HEK293T Protein-Complementation Assay for Estrogen Receptor-alpha/-beta Homodimer (AID 2283356).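 Note: heteromer of ER alpha and ER beta binding domains; hits raise reporter fluorescence and both agonists and antagonists give an increase.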 The gist of the method:
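24 h exposure; HEK293T PCA cells with ERα/ERβ LBD fragments; signal rise in nuclear or whole-cell fluorescence over vehicle.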

Structures are written as SMILES. Results filed as inconclusive are left out. Activity calls are given as the source filed them. Rule for the calls: active = hit-call score of the fitted dose curve at least 0.9, where 1 is the maximum; inconclusive = response in the unintended direction; inactive = score below 0.9.

The source of these data is PubChem BioAssay (EPA / NIEHS).

Sequence of Estrogen receptor (Homo sapiens) (P03372 whole entry, looked up): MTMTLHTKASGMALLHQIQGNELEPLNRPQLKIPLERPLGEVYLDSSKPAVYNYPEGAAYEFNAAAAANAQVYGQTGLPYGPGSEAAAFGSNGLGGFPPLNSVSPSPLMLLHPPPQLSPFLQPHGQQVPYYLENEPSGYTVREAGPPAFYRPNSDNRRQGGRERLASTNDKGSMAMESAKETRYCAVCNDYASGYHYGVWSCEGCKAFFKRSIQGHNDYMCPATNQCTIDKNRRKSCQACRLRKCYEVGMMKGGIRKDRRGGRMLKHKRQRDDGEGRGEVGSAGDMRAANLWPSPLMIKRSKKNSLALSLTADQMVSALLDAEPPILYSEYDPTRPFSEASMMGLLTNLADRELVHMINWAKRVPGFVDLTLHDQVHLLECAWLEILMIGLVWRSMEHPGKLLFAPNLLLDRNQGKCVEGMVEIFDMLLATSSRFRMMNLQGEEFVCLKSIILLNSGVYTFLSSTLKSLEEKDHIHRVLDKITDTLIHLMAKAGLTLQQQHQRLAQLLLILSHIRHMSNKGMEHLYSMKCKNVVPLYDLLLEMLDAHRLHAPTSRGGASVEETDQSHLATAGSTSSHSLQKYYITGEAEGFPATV
Sequence of Estrogen receptor (Homo sapiens) + Estrogen receptor beta (Homo sapiens) (P03372 whole entry, looked up, the tested form may be a part): as the sequence (P03372 whole entry, looked up) above
Sequence of Estrogen receptor (Homo sapiens) + Estrogen receptor beta (Homo sapiens) (Q92731 whole entry, looked up, the tested form may be a part): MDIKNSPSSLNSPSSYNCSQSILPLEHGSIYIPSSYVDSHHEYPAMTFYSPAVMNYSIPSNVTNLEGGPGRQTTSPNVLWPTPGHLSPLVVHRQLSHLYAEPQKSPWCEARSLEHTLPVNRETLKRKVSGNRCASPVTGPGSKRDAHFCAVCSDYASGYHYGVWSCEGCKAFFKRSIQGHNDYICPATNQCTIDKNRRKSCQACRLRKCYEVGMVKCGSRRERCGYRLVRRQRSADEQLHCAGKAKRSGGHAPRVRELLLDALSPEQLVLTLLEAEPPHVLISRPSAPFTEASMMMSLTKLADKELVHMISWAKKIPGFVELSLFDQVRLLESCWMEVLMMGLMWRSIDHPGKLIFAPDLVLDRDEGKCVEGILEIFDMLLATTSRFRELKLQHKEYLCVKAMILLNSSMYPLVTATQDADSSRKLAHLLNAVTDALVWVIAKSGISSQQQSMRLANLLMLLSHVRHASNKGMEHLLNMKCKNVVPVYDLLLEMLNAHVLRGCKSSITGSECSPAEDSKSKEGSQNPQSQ
Sequence of Estrogen receptor beta (Homo sapiens) (Q92731 whole entry, looked up, the tested form may be a part): as above
Sequence of chimpanzee Androgen Receptor (AR), AR (gene 747460) (O97775 whole entry, looked up): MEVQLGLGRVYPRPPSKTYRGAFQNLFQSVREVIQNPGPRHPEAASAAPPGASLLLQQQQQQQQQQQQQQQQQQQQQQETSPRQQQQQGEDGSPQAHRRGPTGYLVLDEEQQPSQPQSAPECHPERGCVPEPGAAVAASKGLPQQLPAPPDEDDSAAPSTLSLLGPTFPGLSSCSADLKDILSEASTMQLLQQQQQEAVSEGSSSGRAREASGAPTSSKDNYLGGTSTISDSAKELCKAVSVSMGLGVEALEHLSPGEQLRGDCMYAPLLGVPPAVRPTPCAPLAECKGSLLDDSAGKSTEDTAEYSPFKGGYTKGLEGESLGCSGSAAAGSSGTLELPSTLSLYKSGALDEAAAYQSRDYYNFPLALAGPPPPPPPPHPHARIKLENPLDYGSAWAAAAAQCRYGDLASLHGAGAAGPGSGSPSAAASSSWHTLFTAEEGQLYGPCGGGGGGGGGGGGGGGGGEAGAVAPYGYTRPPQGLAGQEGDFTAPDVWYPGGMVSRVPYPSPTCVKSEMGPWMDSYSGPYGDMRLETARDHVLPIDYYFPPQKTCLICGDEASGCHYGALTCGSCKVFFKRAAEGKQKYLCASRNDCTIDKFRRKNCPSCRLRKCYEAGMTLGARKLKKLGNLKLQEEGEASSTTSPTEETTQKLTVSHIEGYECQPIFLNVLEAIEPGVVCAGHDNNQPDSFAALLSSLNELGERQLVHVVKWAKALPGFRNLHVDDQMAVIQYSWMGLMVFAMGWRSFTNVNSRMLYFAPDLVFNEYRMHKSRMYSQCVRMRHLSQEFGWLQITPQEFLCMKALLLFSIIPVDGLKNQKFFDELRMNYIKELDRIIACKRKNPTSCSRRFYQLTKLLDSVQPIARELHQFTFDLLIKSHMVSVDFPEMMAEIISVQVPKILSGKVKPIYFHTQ
Sequence of Bile acid receptor (Homo sapiens) (Q96RI1 whole entry, looked up): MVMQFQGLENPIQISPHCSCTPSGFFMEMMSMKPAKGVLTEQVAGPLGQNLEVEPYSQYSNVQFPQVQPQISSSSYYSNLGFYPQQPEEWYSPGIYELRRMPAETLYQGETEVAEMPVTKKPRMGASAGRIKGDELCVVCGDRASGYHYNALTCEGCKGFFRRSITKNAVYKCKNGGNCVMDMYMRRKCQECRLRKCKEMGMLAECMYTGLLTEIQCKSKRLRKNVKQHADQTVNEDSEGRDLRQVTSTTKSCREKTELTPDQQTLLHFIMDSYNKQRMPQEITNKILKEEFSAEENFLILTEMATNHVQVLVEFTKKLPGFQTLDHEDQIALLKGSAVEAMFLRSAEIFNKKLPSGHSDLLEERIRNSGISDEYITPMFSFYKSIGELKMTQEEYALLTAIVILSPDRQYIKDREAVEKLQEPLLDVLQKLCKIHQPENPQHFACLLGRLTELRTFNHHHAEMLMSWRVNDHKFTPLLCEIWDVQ
Sequence of bovine Estrogen Receptor (ER), ESR1 (gene 407238) (P49884 whole entry, looked up): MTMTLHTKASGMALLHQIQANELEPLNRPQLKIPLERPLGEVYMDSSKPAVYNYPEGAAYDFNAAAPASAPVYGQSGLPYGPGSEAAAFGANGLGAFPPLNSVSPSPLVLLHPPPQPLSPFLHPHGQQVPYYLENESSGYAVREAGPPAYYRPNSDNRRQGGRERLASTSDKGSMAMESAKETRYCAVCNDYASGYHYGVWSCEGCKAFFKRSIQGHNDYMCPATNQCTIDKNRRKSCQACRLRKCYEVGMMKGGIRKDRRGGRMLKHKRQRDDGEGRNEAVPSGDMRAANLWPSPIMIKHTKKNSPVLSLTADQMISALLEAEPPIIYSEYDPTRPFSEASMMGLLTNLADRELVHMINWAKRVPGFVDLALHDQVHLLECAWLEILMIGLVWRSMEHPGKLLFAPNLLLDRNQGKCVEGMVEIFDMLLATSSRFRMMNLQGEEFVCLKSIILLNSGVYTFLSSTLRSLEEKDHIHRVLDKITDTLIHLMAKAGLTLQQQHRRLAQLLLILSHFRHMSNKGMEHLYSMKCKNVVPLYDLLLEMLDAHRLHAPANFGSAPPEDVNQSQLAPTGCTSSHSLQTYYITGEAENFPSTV

Turning to `CC(C)=CCC/C(C)=C\CO`, the outcome in experiment [1], in [2] and in experiment [3] was inactive.
Consider `Fc1ccccc1[C@@H](F)COC1CCC(Nc2ncnc3[nH]ncc23)CC1` (stereo partly drawn), for which the result in [4], in [5] and in experiment [8] was inactive. Moreover, the AC50 in [6] is 33.2 µM (active); in experiment [7] it was 50 µM (active).
For `CN(C)c1ccc(N=NS(=O)(=O)O)cc1`, the compound was classed as inactive in experiment [1], in experiment [6] and in [7].
For `Nc1nc2ncc(CNc3ccc(C(=O)N[C@@H](CCC(=O)O)C(=O)O)cc3)nc2c(=O)[nH]1`, the compound was classed as inactive in [2], in experiment [6], in experiment [7] and in experiment [8].
Take `Oc1ccc2c(c1)-c1ccccc1C2`: the half-maximal activity concentration (AC50) in [9] was 25 µM (active); in experiment [2], 8.77 µM (active); in experiment [6], 35.1 µM (active); in experiment [7], 50 µM (active); in experiment [8] it was 12.7 µM (active). For the same compound, the result in [10] was inactive.
`C=CCCCCCCCCC(=O)O`: the call in experiment [11], in experiment [12], in [13], in experiment [14] and in [8] was inactive.
As for `CN(C)c1ccc(Cc2ccc(N(C)C)cc2)cc1`, the compound was called inactive in [8].
For `COC(=O)c1ccccc1O`, the result in experiment [14] and in experiment [8] was inactive.
As for `Clc1nc(Cl)c(Cl)c(Cl)c1Cl`, in experiment [8], the call was inactive.
For `CNCc1ccc(NC(=O)c2c[nH]c3c2C(=O)CCC3)cc1`, in experiment [8], the compound was called inactive.
With `CCOC(=O)CC(CC(=O)OCC)(OC(C)=O)C(=O)OCC`, the call in experiment [8] was inactive.
In the case of `C=CC(=C)CCC=C(C)C`, the compound was classed as inactive in [13], in experiment [14] and in experiment [8].
With `C1N2CN3CN1CN(C2)C3`, the compound was classed as inactive in experiment [6] and in [8].
In the case of `C1=CCCC=CCCC=CCC1`, the compound was classed as inactive in experiment [8].
Take `CCOCCOCCOCCO`: the outcome in [8] was inactive.
For the compound `CCNc1ccccc1`, the compound was classed as inactive in experiment [6], in experiment [7] and in [8].
With `O=C1CCCCCN1`, the compound was classed as inactive in experiment [8].
Take `CC(C)CC(C)(O)C#CC(C)(O)CC(C)C` (stereo not drawn): the compound was classed as inactive in experiment [8].
Regarding `Cc1ccc(O)cc1`, the compound was called inactive in [6], in experiment [7] and in [8].
With `CC[C@H]1OC(=O)[C@H](C)[C@@H](O[C@H]2C[C@@](C)(OC)[C@@H](O)[C@H](C)O2)[C@H](C)[C@@H](O[C@@H]2O[C@H](C)C[C@H](N(C)C)[C@H]2O)[C@](C)(O)C[C@@H](C)C(=O)[C@H](C)[C@@H](O)[C@]1(C)O`, the compound was called inactive in experiment [8].
On to `O=C1OC(=O)C2C3C=CC(C3)C12` (stereo not drawn), for which the outcome in experiment [8] was inactive.
Turning to `COc1ccc(/C=C/S(=O)(=O)NC(=O)c2ccc(C)cc2Cl)cc1`, the result in experiment [8] was inactive.
Turning to `CC1(C)C(=O)N(Br)C(=O)N1Br`, the result in [6], in [7] and in experiment [8] was inactive.
For the compound `O=c1n(CC2CO2)c(=O)n(CC2CO2)c(=O)n1CC1CO1` (stereo not drawn), the call in experiment [13], in experiment [14] and in experiment [8] was inactive.
In the case of `O=C1CCC(N2C(=O)c3ccccc3C2=O)C(=O)N1` (stereo not drawn), the compound was classed as inactive in [8].
Consider `CC(C)CCCCCCOC(=O)c1ccc(C(=O)OCCCCCCC(C)C)c(C(=O)OCCCCCCC(C)C)c1`, for which, in experiment [8], the compound was called inactive.

What is called AC50 is the concentration at which the activity in the assay is half-maximal.
